Screening data from PubChem.
p53null 39C kill – p53 null cell cytotoxicity, nonpermissive temperature; H1299 p53-null (neo) cells, 39C, ATPlite viability, 24 h; Potency, µM (titrated, usually from 46.1 µM), hits mostly cytotoxic; 55,000 compounds, 0.97% hits; AID 904; note: nearly all actives have a fitted effect of over 50% in size
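H1299 lung cancer cells, p53-null (H1299-neo) or expressing p53 A138V (H1299-p53A138V), were plated overnight at 37C, then exposed to compounds at up to 46 uM for 24 hr at 39C. Viability was read by ATP-based luminescence.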
GPR32 ag – GPR32 (DRV1) agonism, beta-arrestin recruitment; O75388; CHO-K1 GPR32 beta-arrestin PathHunter luminescence, 90 min; zero percent set by DMSO-only wells; activation, % at 76.9 µM; 48,000 compounds, 2.5% hits;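 active = activation of at least 60% and not above a set upper limit, about 1 call in 100 departs from these limits; inconclusive = activation of 40% to 60%, or above that upper limit; inactive = activation under 40%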
Target sequence (O75388 whole entry, looked up): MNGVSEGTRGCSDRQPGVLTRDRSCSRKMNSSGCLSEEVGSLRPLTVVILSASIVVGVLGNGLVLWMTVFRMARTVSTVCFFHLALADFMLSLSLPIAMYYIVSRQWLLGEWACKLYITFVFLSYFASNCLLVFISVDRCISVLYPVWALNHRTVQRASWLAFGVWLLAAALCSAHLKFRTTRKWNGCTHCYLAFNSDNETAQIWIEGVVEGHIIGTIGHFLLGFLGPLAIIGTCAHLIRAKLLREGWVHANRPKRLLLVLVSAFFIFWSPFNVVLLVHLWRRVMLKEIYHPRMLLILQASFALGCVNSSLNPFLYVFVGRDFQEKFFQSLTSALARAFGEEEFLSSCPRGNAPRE
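Luminescent readout of beta-Gal complementation quantifies ligand-induced beta-arrestin association with GPR32 in CHO-K1 cells; 90 min compound incubation at 37 °C, detection 1 h at room temperature.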
OvCa metastasis – ovarian cancer metastasis inhibition, 3D TME model | Potency, µM (doses to about 45.8 µM), actives largely listed as inhibitors | SKOV3ip1-GFP adhesion/invasion on 3D omental model, fluorescence | 46,000 compounds, 0.1% hits | AID 1963576; note: nearly all actives have a fitted effect of over 65% in size
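Adhesion/invasion was scored as fixed GFP-labeled SKOV3ip1 cell counts (488/509 nm), normalized to DMSO and tomatine controls. Cancer cells in serum-free medium, with four compound doses (0.36-46 umol/L), sat 2 hr at RT then 16 hr at 37 C on a 48 hr fibroblast/mesothelial/ECM culture.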
NTMT1 inh – blocks human N-terminal methyltransferase 1 activity | 59,000 compounds, 2.5% hits | Potency, µM (titrated, usually from 114 µM), most hits filed as inhibitors | Q9BV86 | NTMT1 MTase-Glo SAH luminescence, purified enzyme; note: nearly all actives have a fitted effect of over 65% in size
p53null 32C kill – kills p53 null cells at the permissive temperature | H1299-neo p53 null cells, ATP luminescence, 24 h, 32C | 55,000 compounds, 0.62% hits | AID 903 | Potency, µM (top dose mostly 46.1 µM), actives largely listed as cytotoxic; note: nearly all actives have a fitted effect of over 55% in size
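Cytotoxicity: H1299-neo (no p53), 32C, 24 h treatment. Concentrations up to 46 uM. Readout cellular ATP, luminescence. Normalization to DMSO basal and tamoxifen 100 uM maximal kill.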
GALC G270D up – raises human GALC G270D mutant activity in cells; P54803; 145M-Twi-hGALC-G270D cells (Twitcher mouse brain line with human GALC G270D), HMU-beta-Gal fluorescence, 48 h; Potency, µM (titrated, usually from 57.5 µM), actives largely listed as activators; 45,000 compounds, 0.1% hits; note: nearly all actives have a fitted effect of over 65% in size
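Live 145M-Twi cells (Twitcher mouse brain-derived, GALC-null) stably expressing human GALC-G270D, with a wild-type GALC line, were compound-treated. Residual GALC activity was then read as fluorescence from 0.1 mM final HMU-β-gal at pH 5.2; higher signal means activation.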
Hits are given with their value; n = inactive; u = inconclusive; x = not tested or not shown; ! = repeats disagree; [ ] = remark or other dose. The list is not random: actives were taken first. Their share in the collection is about 4%. Unless noted, calls come from the whole dose curve; as a rule, active = well fitted curve in the direction sought with a large enough effect; inconclusive = small, poorly fitted or top-dose-only effect, or another doubt; inactive = no such curve, though single readings can be large; an effect the other way counts as inactive or inconclusive.

SMILES | p53null 39C kill | GPR32 ag | OvCa metastasis | NTMT1 inh | p53null 32C kill | GALC G270D up
Cc1ccc(C2=CC(c3ccccc3C)n3c(nc4ccccc43)N2)cc1 (stereo unspecified) | u | n | n | n | 1.26µM | n
CCOc1ccc(S(=O)(=O)NCCc2csc(-c3ccc(Cl)cc3)n2)cc1 | n | 69.2 | n | u | n | n
COc1cccc(C(=O)Nc2cccc(-c3cn4ccsc4n3)c2)c1OC | 13µM | n | n | n | n | n
COc1ccc(C(=O)N2CCN(c3ccc4c(c3)CCC(=O)N4)CC2)cc1OC | x | x | x | n | x | x
COc1cccc(NS(=O)(=O)c2ccc3[nH]c4c(c3c2)CCCCCC4)c1 | n | n | n | n | n | n
Cc1ccc2[nH]cc(C(c3ccccc3)c3ccc(C)s3)c2c1 (stereo unspecified) | 16µM | n | u | n | 11µM | n
COc1cc2c(NC3CCN(C)CC3)nc(N3CCCN(C)CC3)nc2cc1OCCCN(C)C | x | x | x | n | x | x
Cc1ccc(-c2nc3ccccc3[nH]2)cc1NC(=O)COc1ccccc1[N+](=O)[O-] | u | 79 | u | n | u | n
CN1CCC(c2c(O)cc(O)c3c(=O)cc(-c4ccccc4Cl)oc23)C(O)C1 (stereo unspecified) | x | x | x | 35.5µM | x | x
Cc1nnc(N2CCC(C(=O)NCCc3ccccc3Cl)CC2)c2nn(-c3ccccc3)c(C)c12 | 10µM | n | u | u | u | n
O=S(=O)(NCCc1csc(-c2ccc(F)cc2)n1)c1ccc(Cl)cc1 | n | 63.6 | n | n | n | n
COc1ccc(CCNc2ncnc3c2cnn3-c2ccc(C)c(Cl)c2)cc1 | n | u | n | n | n | n
O=C(CC1NCCNC1=O)Nc1cccc(F)c1 (stereo unspecified) | x | n | n | n | x | n
Cc1ccc(S(=O)(=O)Nc2cc(Cl)cc(C(=O)Nc3nc(-c4ccccc4)cs3)c2)cc1 | x | x | x | n | x | x
Nc1ncnc2c1c(I)cn2C1OC(CO)C(O)C1O (stereo unspecified) | x | x | x | 1.4µM | x | x
CC(C)Nc1ncnc2c1cnn2-c1ccccc1 | u | x | x | x | 11µM | x
CC(=O)Nc1ccc(NC(=O)C2CCN(c3cnccn3)CC2)cc1 | n | n | n | u | n | n
C=C(C(=O)OC)[C@]12O[C@@](C)(CC[C@@]3(O)/C(=C\C)C(=O)O[C@]3(C)C[C@@H]1OC(=O)C(CO)CN1CCCC1C(=O)O)CC2=O (stereo partly specified) | x | x | x | n[12.6 µM] | x | x
CCCCn1c(=N)n(CCOc2ccccc2OC)c2ccccc21 | u | 64.5 | u | n | n | n
CCOC(=O)c1[nH]c2c(c1C)CCC(c1ccco1)C2 (stereo unspecified) | x | x | x | n | x | x
COc1ccc(NS(=O)(=O)c2ccc3[nH]c4c(c3c2)CCCCCC4)cc1 | n | 74 | n | u | n | n
Cc1noc(C)c1S(=O)(=O)N1CCC(C(=O)Nc2ccc(Br)cc2)CC1 | n | n | n | n | n | n
O=C(CCN1CCC(c2ccccc2)C1)c1ccc2c(c1)OCCO2 (stereo unspecified) | x | u | x | u | x | n
CCN1CCN(C(c2ccc(Cl)cc2)c2ccc(Cl)cc2)CC1 | x | x | x | n | x | x
CCc1c(C)nc2nc(-c3ccccc3)nn2c1NCc1ccc(C)cc1 | u | 72.2 | n | n | n | n
O=C1NS(=O)(=O)c2cc(Br)ccc21 | x | x | x | n | x | x
O=C1c2[nH]nc(-c3ccc(F)cc3)c2C(c2ccccc2F)N1c1ccccc1 (stereo unspecified) | n | 108.5 | u | n | n | n
CCCCC(=O)OC1=C(C(=O)c2ccccc2)N(CC)S(=O)(=O)c2ccccc21 | u | n | n | n | n | n
COc1ccc(Nc2ncnc3ccccc23)c(OC)c1 | n | x | x | x | n | x
